High-throughput results: PubChem, Broad Institute
Sampled rows, rich in hits. Any-hit rate of the full collection: about 6.7%.
C diff HTS: blocks growth of Clostridium difficile; Clostridium difficile clinical isolate growth, OD600, 24 h; hits give low values; growth activity, negative = inhibition, % at 16 µg/mL (by protocol); hit rate 0.25% among 86,000; AID 1259249;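 active = mean growth activity at or below -80% and every replicate also at or below -80%; inconclusive = mean at or below -80% but some replicate above -80%; inactive = mean growth activity above -80%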;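 also: 0% = DMSO wells and -100% = levofloxacin 16 µg/mL wells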
T cruzi growth-1: blocks T. cruzi growth in NIH3T3 culture; inhibition, % at 8.34 µM; T. cruzi beta-gal in NIH3T3, GalScreen luminescence, 90 h; hit rate 5.9% among 77,000; AID 624255;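 active = mean inhibition above about 93%, with at least 55% of replicates each passing it, limit read from the data, passing the limit was not always enough; inconclusive = only one of those two conditions holds; inactive = neither condition holds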
Pf Dd2 inh: P. falciparum Dd2 growth inhibition. SYBR Green, 72 h; hits give low values. activity change, % at 10 µM. hit rate 2.3% among 94,000; in the data active = activity change below about -80%; inconclusive = no clear call, values can overlap the other calls
T cruzi growth-2: inhibitors of T. cruzi proliferation | shares compounds with T cruzi growth-1 | T. cruzi beta-gal in NIH3T3, GalScreen luminescence, 90 h | inhibition, % at 8.35 µM | hit rate 72% among 5,600;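 active = mean replicate inhibition above about 95% and at least 55% of replicates individually reaching it, limit read from the data; inconclusive = only one of the two criteria is met; inactive = neither criterion is met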
T cruzi growth-3: blocks T. cruzi growth in NIH3T3 host cells. shares compounds with T cruzi growth-1. T. cruzi beta-gal in NIH3T3, GalScreen luminescence, 90 h. inhibition, % at 2.09 µM. hit rate 21% among 5,600;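 active = mean inhibition above about 95%, with at least 55% of replicates also reaching it, limit read from the data; inconclusive = meets just one of the two conditions; inactive = meets neither condition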;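 also: plate controls were neutral control median for no effect and positive control median for full effect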
3T3 cytotox: cytotoxicity in mouse NIH/3T3 fibroblasts. cytotoxicity (signal decrease), % at 8.35 µM. NIH/3T3 viability, CellTiter-Glo ATP luminescence, 90 h. shares compounds with T cruzi growth-1. AID 651742. hit rate 14% among 5,600;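 active = mean signal decrease across replicates above about 35% based on untreated-well scatter, with enough replicates individually passing, limit read from the data; inconclusive = no rule stated though some were filed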;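 also: 0% = median of neutral control wells and 100% = median of positive control wells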
3T3 cytotox 2: cytotoxicity in mouse NIH/3T3 fibroblasts | shares compounds with T cruzi growth-1 | NIH/3T3 viability, CellTiter-Glo ATP luminescence, 90 h | inhibition, % at 24.9 µM | hit rate 56% among 5,600;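 active = mean loss of cell viability signal at or above a set limit, and enough replicates individually reaching it; inconclusive = meets only the mean limit or only the replicate share; inactive = meets neither condition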;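 also: 0% = median of neutral control wells and 100% = median of positive control wells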
Starred values were filed as active, the others as inactive; ? = inconclusive; . = not tested or not shown.

SMILES | C diff HTS | T cruzi growth-1 | Pf Dd2 inh | T cruzi growth-2 | T cruzi growth-3 | 3T3 cytotox | 3T3 cytotox 2
COc1ccc(S(=O)(=O)N[C@@H]2CC[C@H](CC(=O)N3CCN(c4ccccc4)CC3)O[C@@H]2CO)cc1 | -4.3 | -18.7 | -1.3 | . | . | . | .
CS(=O)(=O)N1[C@H](CO)[C@H](c2ccc(C#Cc3cccc(F)c3)cc2)[C@@H]1C#N | 15.2 | 89.3 | -0.7 | . | . | . | .
COCC#Cc1ccc([C@H]2[C@@H](CO)N3CCCCN(C(=O)CN(C)C)C[C@H]23)cc1 | 2.3 | 120.7* | 29.5 | 50.5 | 35.5 | -24.2 | -4.0
C[C@H](CO)N1C[C@H](C)[C@H](CN(C)Cc2ccc3c(c2)OCO3)OCCCC[C@H](C)Oc2ccc(NC(=O)Nc3cccc4ccccc34)cc2C1=O | . | 106.9* | 1.9 | 104.0* | 96.9* | 22.5 | 45.0*
O=S(=O)(c1ccc(-c2ccccc2)cc1)N1C[C@@H]2N[C@H](C1)C2c1ccc(-c2cncnc2)cc1 (stereo partly specified) | 5.0 | . | 1.9 | . | . | . | .
COc1ccc(NC(=O)N2C[C@@H](O)COC[C@H]3O[C@H](CC(=O)N4CCN(C)CC4)CC[C@@H]32)cc1 | . | 7.6 | -1.0 | . | . | . | .
Cc1cccc(-c2ccc([C@H]3[C@@H](CO)N4CCCCN(S(=O)(=O)c5cccc(C)c5)C[C@@H]34)cc2)c1 | 7.5 | 73.0 | -43.3 | . | . | . | .
N#C[C@@H]1[C@@H](c2ccc(C#Cc3cccc(F)c3)cc2)[C@H](CO)N1C(=O)C1CCCC1 | 3.8 | 97.2* | -32.3 | 100.4* | 100.8* | 15.5 | 78.8*
CCC(=O)N1CCCCN2[C@@H](CO)[C@@H](c3ccc(C#Cc4ccccc4F)cc3)[C@@H]2C1 | 2.8 | 113.2* | -17.2 | 102.2* | 65.1 | 9.7 | 103.3*
C[C@@H]1CN([C@@H](C)CO)C(=O)c2cc(NS(=O)(=O)c3ccccc3)ccc2O[C@H]1CN(C)S(=O)(=O)c1cccs1 | 0.8 | 39.4 | -2.6 | . | . | . | .
CC=Cc1ccc2n(c1=O)C[C@@H]1[C@@H](CO)[C@H](C(=O)NCCC)[C@H]2N1CC1CCOCC1 (mixture of isomers) | -0.9 | 19.1 | 34.6 | . | . | . | .
O=C(C[C@@H]1C=C[C@@H](NC(=O)C2CCOCC2)[C@@H](CO)O1)NCC1CCCCC1 | -2.2 | . | . | . | . | . | .
CN(C)C(=O)c1cccc(-c2ccc3c(c2)[C@H]2[C@H](CCN2C(=O)Cc2ccccc2)[C@@H](CO)N3)c1 | 1.8 | 91.6 | -42.1 | . | . | . | .
Cc1cccc(-c2ccc([C@H]3[C@H](CO)N4CCCCN(S(=O)(=O)c5cccs5)C[C@@H]34)cc2)c1 | -0.9 | 114.7* | -8.2 | 107.7* | 77.8 | 29.1 | 104.7*
O=C(C[C@H]1C=C[C@@H](NS(=O)(=O)c2ccccc2)[C@H](CO)O1)NCc1ccc(Cl)c(Cl)c1 | . | 11.8 | 47.6 | . | . | . | .
Cc1noc(C)c1S(=O)(=O)Nc1cccc2c1O[C@H](CN(C)Cc1ccncc1)[C@H](C)CN([C@H](C)CO)C2=O | -2.1 | 21.6 | 34.9 | . | . | . | .
Cc1ccccc1S(=O)(=O)N1CC[C@H]2[C@@H](CO)N(C)c3ccc(Br)cc3[C@H]21 | -6.3 | 68.6 | -58.1 | . | . | . | .
COC(=O)C[C@H]1CC[C@@H]2[C@@H](COc3ccc(NC(=O)c4cccc(Cl)c4)cc3C(=O)N2C)O1 | 5.0 | 31.4 | . | . | . | . | .
N#C[C@H]1[C@H](c2ccc(C#Cc3ccccc3F)cc2)[C@H](CO)N1C(=O)C1CCC1 | -8.9 | 55.2 | -32.1 | . | . | . | .
C[C@@H]1CCCCO[C@@H](CN(C)C(=O)Nc2ccc(C(F)(F)F)cc2)[C@H](C)CN([C@H](C)CO)C(=O)c2cc(NC(=O)Cc3ccccc3)ccc2O1 | 9.1 | ? | -77.7 | 105.7* | 104.1* | -20.0 | 16.3
COCC(=O)N1CC2(C1)[C@H](c1ccc(-c3ccccc3)cc1)[C@@H](CO)N2C(=O)COC | 16.2 | . | -13.4 | . | . | . | .
CC(C)NC(=O)Nc1ccc2c(c1)CC(=O)N([C@H](C)CO)C[C@H](C)[C@H](CN(C)S(=O)(=O)c1ccc(Cl)cc1)O2 | -2.5 | 102.2* | -14.2 | -51.8 | -24.0 | -30.4 | 9.1
CCCC(=O)Nc1ccc2c(c1)C(=O)N(C)C[C@@H](OC)[C@H](C)CN(C(=O)CC)[C@@H](C)CO2 | . | -26.1 | . | . | . | . | .
Cc1noc(C)c1S(=O)(=O)Nc1ccc2c(c1)CC(=O)N([C@@H](C)CO)C[C@@H](C)[C@@H](CN(C)S(=O)(=O)c1ccc(Cl)cc1)O2 | 5.7 | ? | -25.9 | 71.1 | 33.5 | 2.8 | 38.8*
C[C@@H]1CN([C@@H](C)CO)C(=O)c2c(c3ccccc3n2C)-c2ccccc2CO[C@@H]1CN(C)C(=O)Nc1ccccc1 | . | 39.3 | -65.7 | . | . | . | .
SMILES | C diff HTS | T cruzi growth-1 | Pf Dd2 inh | T cruzi growth-2 | T cruzi growth-3 | 3T3 cytotox | 3T3 cytotox 2
Cc1ccc(-c2ccc([C@@H]3[C@H]4CN(C(=O)Nc5cccc(F)c5)CCCCN4[C@H]3CO)cc2)cc1 | 50.4 | 98.9* | 10.0 | 99.6* | 108.2* | 46.7* | 103.8*
CN1c2ccc(-c3ccccc3F)cc2[C@H]2[C@H](CCN2S(=O)(=O)c2ccccc2F)[C@@H]1CO | -14.0 | 93.1 | -9.1 | . | . | . | .
CN(C)C(=O)c1cccc(-c2ccc(C3[C@@H]4CN(S(=O)(=O)c5ccccc5F)C[C@H]3N4)cc2)c1 (stereo partly specified) | -11.3 | . | 3.1 | . | . | . | .
CCC(=O)N(C)C[C@@H]1Oc2cc(C#CCC3CCCC3)ccc2S(=O)(=O)N([C@@H](C)CO)C[C@@H]1C | -17.6 | 97.3* | -56.5 | ? | 87.7 | 19.0 | 104.3*
COc1ccc2c3c(n(C)c2c1)[C@@H](CO)N(S(=O)(=O)c1ccc(C)cc1)CC31CN(S(=O)(=O)c2ccc(C)cc2)C1 | 0.8 | . | -72.6 | . | . | . | .
CC(C)C#Cc1ccc2c(c1)O[C@@H](CN(C)Cc1ccccn1)[C@@H](C)CN([C@@H](C)CO)S2(=O)=O | 33.0 | 93.2 | -43.5 | . | . | . | .
Cc1ccc(S(=O)(=O)N(C)C[C@@H]2OCCCC[C@@H](C)Oc3ccc(NS(=O)(=O)c4ccc(Cl)cc4)cc3C(=O)N([C@@H](C)CO)C[C@H]2C)cc1 | 5.2 | 82.3 | 4.0 | . | . | . | .
C[C@H](CO)N1C[C@H](C)[C@H](CN(C)S(=O)(=O)c2ccccc2)Oc2c(NC(=O)Nc3ccc(C(F)(F)F)cc3)cccc2C1=O | . | 42.5 | -1.3 | . | . | . | .
C[C@H]1CN([C@@H](C)CO)S(=O)(=O)c2ccc(C#Cc3ccccc3)cc2O[C@@H]1CN(C)C(=O)Cc1ccccn1 | -10.2 | 105.4* | -78.1 | 104.9* | 35.4 | 21.1 | 50.6*
Cc1ccccc1-c1ccc([C@H]2[C@H](CO)N3CCCCN(C(=O)Nc4ccccc4)C[C@@H]23)cc1 | 19.7 | 94.3 | 2.2 | . | . | . | .
